The antibiotic and cytotoxicity screens of Wong et al. (2023)
About 1,500 (3.8%) of roughly 39,000 compounds were called active. Only a selection was taken, and actives are over-represented in it overall.

Tested on: HSkMC (human skeletal muscle cells)
Experiment: cytotoxicity call (relative viability < 0.9)
Details: 10 µM

SMILES	cytotoxicity call
C[C@@H]1CN([C@H](C)CO)C(=O)c2cc(NC(=O)Nc3ccccc3)ccc2O[C@H]1CN(C)Cc1ccc(-c2ccccc2)cc1	inactive
COc1ccc2c3c([nH]c2c1)[C@@H](CO)N(C[C@]13CCN(CC1)Cc1ccccc1F)S(=O)(=O)c1cn(cn1)C	inactive
COC[C@H](NC(=O)c1cnc(C)s1)C(=O)N[C@@H](COC)C(=O)N[C@@H](Cc1ccccc1)C(=O)[C@@]1(C)CO1	active
Cc1ccc(S(=O)(=O)Nc2ccc3c(c2)CC(=O)N([C@@H](C)CO)C[C@@H](C)[C@H](CN(C)Cc2ccc(-c4ccccc4)cc2)O3)cc1	inactive
C[C@@H]1CN([C@@H](C)CO)C(=O)Cc2cc(NC(=O)C3CCCCC3)ccc2O[C@H]1CN(C)Cc1ccc(Oc2ccccc2)cc1	inactive
C[C@H](CO)N1C[C@H](C)[C@H](CN(C)Cc2ccc(Oc3ccccc3)cc2)Oc2ccc(NS(=O)(=O)c3ccccc3)cc2CC1=O	inactive
C[C@H]1CN([C@@H](C)CO)C(=O)Cc2cc(NS(=O)(=O)c3cccs3)ccc2O[C@H]1CN(C)Cc1ccc(Cl)c(Cl)c1	active
C=CCC[C@H](Cc1ccc(F)cc1)C(=O)O[C@H](CNC(=O)[C@H](CC=C)CC(=O)N(CCO)Cc1ccccc1)c1ccccc1	inactive
C[C@@H]1CN([C@@H](C)CO)C(=O)c2cc(NS(=O)(=O)c3ccc(F)cc3)ccc2O[C@@H]1CN(C)CC1CC1	inactive
COc1ccc(C(=O)O)cc1	inactive
O=C(O)CC[C@H]1CCCCN1	inactive
COc1ccc(NC(=O)N(C)C[C@H]2OCCCC[C@@H](C)Oc3ccc(NS(=O)(=O)c4ccc(Cl)cc4)cc3C(=O)N([C@@H](C)CO)C[C@H]2C)cc1	inactive
Cc1ccc(S(=O)(=O)Nc2ccc3c(c2)C(=O)N([C@H](C)CO)C[C@@H](C)[C@H](CN(C)Cc2ccccc2)OCCCC[C@@H](C)O3)cc1	inactive
C[C@@H]1CCCCO[C@@H](CN(C)C(=O)c2ccccc2)[C@H](C)CN([C@H](C)CO)C(=O)c2cc(NC(=O)Nc3ccc(C(F)(F)F)cc3)ccc2O1	inactive
N#CC1(C#N)[C@H](c2ccccc2)[C@@H]1C(N)=O	inactive
O=C(CN1CCOCC1)N[C@@H]1CC[C@H](CCn2cc(C3CC3)nn2)O[C@H]1CO	inactive
CNC[C@H]1OCCCC[C@H](C)Oc2ccc(NS(=O)(=O)c3cn(C)cn3)cc2C(=O)N([C@@H](C)CO)C[C@@H]1C	inactive
CC(C)C#Cc1cnc2c(c1)C(=O)N([C@@H](C)CO)C[C@H](C)[C@@H](CN(C)C(=O)c1ccc3c(c1)OCO3)O2	inactive
C[C@H](CCC(=O)NCC(=O)NCCS(=O)(=O)O)[C@H]1CC[C@H]2[C@@H]3[C@H](O)C[C@@H]4C[C@H](O)CC[C@]4(C)[C@H]3C[C@H](O)[C@]12C	inactive
COc1ccc(S(=O)(=O)N(C)C[C@@H]2Oc3ccc(NS(C)(=O)=O)cc3CC(=O)N([C@H](C)CO)C[C@H]2C)cc1	inactive
COc1ccc(S(=O)(=O)N(C)C[C@@H]2Oc3c(NS(=O)(=O)c4cn(C)cn4)cccc3C(=O)N([C@@H](C)CO)C[C@@H]2C)cc1	inactive
C[C@@H]1CN([C@H](C)CO)C(=O)c2cc(NC(=O)Nc3cccc4ccccc34)ccc2O[C@@H](C)CCCCO[C@H]1CN(C)Cc1ccc2c(c1)OCO2	inactive
